The structures appear in SMILES notation. Active and inactive are the calls of the source.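 The calls were made as follows: active = fitted half-maximal concentration AC50 at or below ten times the highest valid tested dose, with signal falling as DNA is displaced (actives reach about 34 µM in these data); inconclusive = flat fit at moderate signal loss, or poor fit quality; inactive = the rest, including signal rising instead of falling.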

This is an account of results in PubChem BioAssay AID504727 (Broad Institute, 2011).

The nature of this assay: acridine orange-DNA binding displacement – biochemical, fluorescence polarization, cherry-picked samples, set 2, artefact control for KSHV LANA DNA-binding inhibitor project, dose response (AID 504727). To be noted: series mostly up to 35 µM. (In general: Fluorescence polarisation rises when a labelled molecule tumbles more slowly, as on binding a larger partner.)
For the molecule `NC(=O)c1ccc(NC(=O)C2COc3ccccc3O2)cc1` (stereo not drawn), the AC50 result is “inactive”.
Turning to `O=C(NC1(O)C(=O)c2ccccc2C1=O)c1c(Cl)cccc1Cl`, the AC50 entry is “inactive”.
Then `Nc1ccc(-c2nc3ccc(C(=O)O)cc3s2)cc1`, with “inactive”.
Then `CC[C@H](C)[C@H](NC(N)=O)C(=O)Nc1ccc(NC(C)=O)cc1`, with “inactive”; and `O=C(Cn1ncc(N2CCCC2)c(Cl)c1=O)c1ccc(Cl)cc1`, with “inactive”; and `CC(C)N(C(=S)Nc1cccnc1)c1ccccc1`, with “inactive”.
With `C=C(C)C(=O)Nc1cccc(C2=NOC3(C2)C[C@@H](C(N)=O)N(C(=O)C2(C)CC2)C3)c1` (stereo partly drawn) the entry was “inactive”; with `Cc1nc(Cl)c2c(n1)NC1=C(O2)C(=O)CCC1`, 11.1 µM (active).
Consider `COc1ccc(C2c3ccc(O)cc3Oc3ncn(CCCO)c(=N)c32)cc1OC` (stereo not drawn), for which the AC50 entry is “inactive”.
With `O=S(=O)(O)c1cc(Cl)cc(N=Nc2ccc(O)cc2O)c1O`, the AC50 result is “inactive”.
For `COc1cccc(NC(=O)CN(C)C(=O)c2cc3ccccc3cc2OC)c1`, the AC50 result was “inactive”.
With `O=C(O)CC(C(=O)O)N1C(=O)/C(=C/C=C/c2ccco2)SC1=S` (stereo not drawn) the entry was “inactive”; with `CCN(CC)C(=S)SC1CCCCN(C(=O)c2ccccc2)C1=O` (stereo not drawn), “inactive”.
For `COc1ccc2c3c(cccc13)C(=O)CC2`, the AC50 was 6.92 µM (active).
Then `Cc1ccc(C)c(OCC(=O)N(Cc2nnc(-c3ccccc3Cl)o2)C2CC2)c1`, with “inactive”.
On to `CCCC1(C2CCCC2)NC(=O)NC1=O` (stereo not drawn), for which the AC50 result is “inactive”.
With `CC(C)=C[C@@H]1C[C@H](C)[C@H]2CC[C@H](C)c3c(O[C@@H]4O[C@@H](C)[C@@H](O)[C@@H](O)[C@@H]4O)c(O)c(C)c1c32` the entry was “inactive”; with `Cc1cc(C)n(CCC(=O)N/N=C/c2ccc(O)cc2O)n1`, “inactive”.
As to `CC(OC(=O)CCN1C(=O)C2CC=CCC2C1=O)C(=O)Nc1ccc(F)cc1` (stereo not drawn), the AC50 result is “inactive”.
Then `Cc1c(C)n(CCC(=O)O)c2ccccc12`, with “inactive”.
Take `CC(C)(C)n1nnnc1C(c1cccnc1)N(Cc1ccccc1)Cc1ccco1` (stereo not drawn): the AC50 is 0.202 µM (active).
For the molecule `COc1cc(O)c(C(C)=O)c(CC(=O)O)c1`, the AC50 result is “inactive”.
Then `COc1ccc(NC(=O)NS(=O)(=O)c2ccc(C)cc2)cn1`, with “inactive”; and `Cc1cccc(-c2nsc(SCC(=O)Nc3nccs3)n2)c1`, with “inactive”; and `O=S(=O)(O)c1cccc2c(N=Nc3ccc(O)c4ncccc34)cccc12`, with “inactive”.
With `COc1cc(OC)cc(C(=O)NC2CC3CCC(C2)N3C)c1` (stereo not drawn) the entry was “inactive”.
Then `Nc1ccc2c3c(cccc13)C(=O)N(c1ccccc1)C2=O`, with 3.91 µM (active).
As for `Cc1cc(Cl)ccc1N1C(=O)CC(NNC(=O)c2cccnc2)C1=O` (stereo not drawn), the AC50 result is “inactive”.
Then `O=C(COc1ccccc1Cc1ccccc1)NCCCN1CCOCC1`, with 33.9 µM (active); and `CCOc1ccc2noc3c2c1C(=O)c1ccccc1-3`, with 0.728 µM (active); and `CCOC(=O)C1(Cc2cccc(F)c2)CCN(Cc2c(C)nn(CC)c2C)CC1`, with “inactive”.
`O=C(COC(=O)c1ccc([N+](=O)[O-])o1)NCCCc1ccccc1`: the AC50 result is “inactive”.
`O=C(c1cccc(S(=O)(=O)NCc2ccccc2)c1)N1CCN(c2ccccc2Cl)CC1`: the AC50 entry is “inactive”.
With `CCSc1nnc(Cc2cc(=O)[nH]c(=O)[nH]2)n1-c1ccc(F)cc1` the entry was “inactive”.
With `COc1cccc(/C=N/NC(=O)C(=O)NCc2cccnc2)c1O` the entry was “inactive”; with `COC(=O)c1sc(C(F)(F)F)c(-c2ccccc2)c1S(=O)(=O)N1CCOCC1`, “inactive”; with `Cc1ccc(C(=O)CCC(=O)Nc2ncccc2C)cc1`, “inactive”.
With `CCc1ccc[n+](-c2[nH]c(=O)sc2/C=N/NC([S-])=Nc2ccccc2)c1` the figure was 14.8 µM (active).

Usually AC50 stands for the midpoint of the concentration-response curve, whichever way the signal moves.
